# Test results taken from the supplement of paper PMC6522484.
# Structures can show the parent of a compound that is named as a salt. ± gives the standard deviation of the averaged measurements.
# How the values were obtained:
# DLD1 [1] = assay: cell viability (CellTiter-Glo) relative to plate median (fraction of plate median); higher = more viable cells; conditions: 10 µM, treatment time 24 h
# In short: (§1)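 Reporter and viability luminescence were measured in colorectal cancer cells stably carrying lentiviral TCF/Wnt firefly luciferase reporters. The cells were exposed to kinase inhibitor library compounds at a final 10 µM for 24 h, starting 24 h after seeding in 384-well plates. Each well was normalised to the plate median (webcellHTS2, additive, no log transformation), and two independent replicates were averaged.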
# HCT116 [2] = assay: as above; conditions: 10 µM; treatment time 24 h; reporter: TCF4/Wnt
# In short: as §1
# SW480 [3] = assay: as above; conditions: 10 µM; treatment time 24 h; reporter: 7TFP
# In short: as §1
# DLD1 [4] = assay: TCF/Wnt firefly luciferase reporter signal relative to plate median (fraction of plate median); higher = higher Wnt reporter signal; conditions: 10 µM, treatment time 24 h
# In short: as §1
# HCT116 [5] = assay: as above; conditions: 10 µM; treatment time 24 h; reporter: TCF4/Wnt
# In short: as §1
# SW480 [6] = assay: as above; conditions: 10 µM; treatment time 24 h; reporter: 7TFP
# In short: as §1
Compound,cell viability (DLD1 [1]; reporter: 7TFP),cell viability (DLD1 [1]; reporter: TCF4/Wnt),cell viability (HCT116 [2]),cell viability (SW480 [3]),TCF/Wnt firefly luciferase reporter signal (DLD1 [4]; reporter: 7TFP),TCF/Wnt firefly luciferase reporter signal (DLD1 [4]; reporter: TCF4/Wnt),TCF/Wnt firefly luciferase reporter signal (HCT116 [5]),TCF/Wnt firefly luciferase reporter signal (SW480 [6])
COc1cc(Nc2c(C#N)cnc3cc(OCCCN4CCN(C)CC4)c(OC)cc23)c(Cl)cc1Cl [Bosutinib (SKI-606)],0.869 ± 0.034,0.9025 ± 0.0021,0.864 ± 0.016,0.995 ± 0.035,0.4675 ± 0.0035,0.534 ± 0.021,0.242 ± 0.22,0.648 ± 0.23
COc1ccc(-c2ccc3ncc4c(c3c2)n(-c2ccc(N3CCNCC3)c(C(F)(F)F)c2)c(=O)n4C)cn1,0.0998 ± 0.065,0.116 ± 0.084,0.0311 ± 0.011,0.273 ± 0.18,0.0479 ± 0.0086,0.0791 ± 0.014,0.0387 ± 0.017,0.148 ± 0.14
CCN(CC)CCCCNc1ncc2cc(-c3cc(OC)cc(OC)c3)c(NC(=O)NC(C)(C)C)nc2n1,0.835 ± 0.052,1.01 ± 0.028,1.055 ± 0.0071,1.1 ± 0.071,0.702 ± 0.073,0.698 ± 0.073,0.781 ± 0.058,1.04 ± 0.18
O=C1Nc2ccccc2/C1=C1/Nc2ccccc2C1=O [Indirubin],0.941 ± 0.044,0.819 ± 0.025,1.09 ± 0.13,0.862 ± 0.034,1.44 ± 0.057,1.2 ± 0.31,0.935 ± 0.054,1.08 ± 0.042
Cc1ccc(-n2nc(C(C)(C)C)cc2NC(=O)Nc2ccc(OCCN3CCOCC3)c3ccccc23)cc1 [BIRB 796 (Doramapimod)],1.15 ± 0.057,1.12 ± 0.17,1.06 ± 0.096,0.975 ± 0.064,0.984 ± 0.0028,1.05 ± 0.17,1.18 ± 0.22,1.07 ± 0.078
COc1cc2c(N3CCN(C(=O)Nc4ccc(OC(C)C)cc4)CC3)ncnc2cc1OCCCN1CCCCC1 [Tandutinib (MLN518)],1.09 ± 0.05,1.1 ± 0.085,1.09 ± 0.028,1.11,0.956 ± 0.12,1.03 ± 0.028,1.08 ± 0.035,1.33 ± 0.05
NC1(Cc2ccc(Cl)cc2)CCN(c2ncnc3[nH]ccc23)CC1,1.18 ± 0.05,1.105 ± 0.0071,0.787 ± 0.073,1.02 ± 0.035,1.03 ± 0.045,0.886 ± 0.078,1.02 ± 0.32,1.01 ± 0.11
COc1ccc(-c2ccc3c(N4CCOC[C@@H]4C)nc(N4CCOC[C@@H]4C)nc3n2)cc1CO,0.94 ± 0.14,0.921 ± 0.033,0.823 ± 0.12,1.17 ± 0.099,0.34 ± 0.042,0.4795 ± 0.0021,0.567 ± 0.08,0.829 ± 0.035
CN(C[C@@H]1COCCO1)S(=O)(=O)Nc1ccc2ccc3ncc(-c4cnn(C)c4)cc3c(=O)c2c1,0.907 ± 0.053,0.888 ± 0.044,0.926 ± 0.15,0.9835 ± 0.0064,0.96 ± 0.1,1.07 ± 0.035,0.972 ± 0.39,1.02 ± 0.36
N#CC[C@H](C1CCCC1)n1cc(-c2ncnc3[nH]ccc23)cn1,1.115 ± 0.0071,1.13 ± 0.057,1.09,0.9755 ± 0.0021,1.05 ± 0.15,1.025 ± 0.0071,1.13 ± 0.042,1.09 ± 0.042
CCN1CCN(Cc2ccc(-c3cc4c(N[C@H](C)c5ccccc5)ncnc4[nH]3)cc2)CC1,0.92 ± 0.15,0.999 ± 0.1,0.938 ± 0.0014,1.115 ± 0.0071,0.905 ± 0.011,0.852 ± 0.22,1.08 ± 0.085,1.24 ± 0.057
CC(C)CC(=O)Nc1n[nH]c2c1CN(C(=O)C1CCN(C)CC1)C2(C)C,1.07 ± 0.028,1.27 ± 0.15,0.793 ± 0.13,1.32 ± 0.071,1.33 ± 0.26,2.31 ± 0.37,0.193 ± 0.053,0.836 ± 0.064
Cn1cc(C2=C(c3ccc(Cl)cc3Cl)C(=O)NC2=O)c2ccccc21,1.05 ± 0.18,0.952 ± 0.058,1.01 ± 0.088,0.993 ± 0.067,1.4 ± 0.057,1.35 ± 0.43,1.56 ± 0.61,1.35 ± 0.16
COc1cccc(-c2cc(=O)c3ccccc3o2)c1N,1.24 ± 0.085,1.025 ± 0.0071,1.19 ± 0.071,1 ± 0.023,1.71 ± 0.2,1.62 ± 0.53,1.25 ± 1,1.27 ± 0.65
COc1cc2c(Oc3ccc4[nH]c(C)cc4c3F)ncnc2cc1OCCCN1CCCC1 [Cediranib (AZD2171)],0.659 ± 0.18,0.769 ± 0.054,0.658 ± 0.02,0.893 ± 0.067,0.968 ± 0.51,0.801 ± 0.32,0.354 ± 0.15,0.699 ± 0.12
COc1cc2nccc(Oc3ccc(NC(=O)Nc4cc(C)on4)c(Cl)c3)c2cc1OC [Tivozanib (AV-951)],0.936 ± 0.09,0.997 ± 0.033,1.11 ± 0.021,1.07 ± 0.021,0.755 ± 0.0078,0.726 ± 0.046,1.15 ± 0.099,0.775 ± 0.32
COc1cc(Nc2ncc(F)c(Nc3ccc4c(n3)NC(=O)C(C)(C)O4)n2)cc(OC)c1OC,1.1 ± 0.17,0.982 ± 0.054,1.11 ± 0.12,1.01 ± 0.037,1.05 ± 0.13,0.941 ± 0.044,1.24 ± 0.2,0.914 ± 0.57
Cc1ccc(Nc2nccc(N(C)c3ccc4c(C)n(C)nc4c3)n2)cc1S(N)(=O)=O [Pazopanib HCl],1.11 ± 0.23,1.03 ± 0.073,1.065 ± 0.0071,0.846 ± 0.018,1.125 ± 0.0071,1.06 ± 0.19,1.14 ± 0.028,0.931 ± 0.087
O=c1c(O)c(-c2ccc(O)c(O)c2)oc2cc(O)cc(O)c12 [Quercetin (Sophoretin)],1.19 ± 0.035,1.02 ± 0.046,1.23 ± 0.092,0.92 ± 0.013,1.07 ± 0.014,1.04 ± 0.035,1.16 ± 0.071,0.978 ± 0.073
CCN1CCN(c2ccc(Nc3cc(N(C)C(=O)Nc4c(Cl)c(OC)cc(OC)c4Cl)ncn3)cc2)CC1,1.36 ± 0.18,1.06 ± 0.071,1.16 ± 0.092,0.921 ± 0.033,1.24 ± 0.11,1.06 ± 0.51,0.852 ± 0.15,0.921 ± 0.12
Cn1cc(-c2ccc3nnc(C(F)(F)c4ccc5ncccc5c4)n3n2)cn1,1.14 ± 0.13,0.972 ± 0.11,1.16 ± 0.05,0.846 ± 0.059,1.35 ± 0.05,1.4 ± 0.32,1.25 ± 0.43,1.06 ± 0.064
COc1ccc2c3n(c(=NC(=O)c4cccnc4)nc2c1OC)CCN3,1.005 ± 0.0071,0.944 ± 0.026,0.958 ± 0.028,1.04 ± 0.042,0.858 ± 0.13,1.05 ± 0.1,1.12 ± 0.13,0.67 ± 0.33
